Reference: publication PMC7862700, “An all-to-all approach to the identification of sequence-specific readers for epigenetic DNA modifications on cytosine”

What was measured:
Assay in all cases: DAPPL (digital affinity profiling via proximity ligation, sequencing); 10 mM Tris-HCl pH 7.5, 50 mM NaCl, 1 mM DTT, 4% glycerol, room temperature, 30 min; GST-TFs on glutathione beads, 16-mer random dsDNA library, 0.1% formaldehyde crosslink after washing; high values mean tight binding
FLI1 = biological target: T1, FLI1 (Homo sapiens, UniProt Q01543 1-452); details: protein: recombinant; tags: N-terminal GST; dsDNA, one strand shown
T1 sequence: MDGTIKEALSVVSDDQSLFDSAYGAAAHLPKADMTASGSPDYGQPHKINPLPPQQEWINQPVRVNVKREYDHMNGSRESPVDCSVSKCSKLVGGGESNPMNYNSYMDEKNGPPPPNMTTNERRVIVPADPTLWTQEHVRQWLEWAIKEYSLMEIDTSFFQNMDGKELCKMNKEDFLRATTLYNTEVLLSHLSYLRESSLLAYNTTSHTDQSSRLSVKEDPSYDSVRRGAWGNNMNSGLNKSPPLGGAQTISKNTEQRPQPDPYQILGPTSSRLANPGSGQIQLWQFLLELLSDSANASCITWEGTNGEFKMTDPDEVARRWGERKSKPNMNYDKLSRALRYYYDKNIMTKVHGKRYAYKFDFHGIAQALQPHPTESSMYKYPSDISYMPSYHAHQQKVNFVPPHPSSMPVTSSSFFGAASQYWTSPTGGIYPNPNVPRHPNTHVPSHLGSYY
Summary of the method: (§1)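 Pools were built from human transcription factors expressed in yeast as GST fusions, captured on glutathione beads and DNA-barcoded, along with a tag-only sample. Incubation with 200 nmole of a 16-mer random double-stranded DNA library lasted 30 min at room temperature in Tris/NaCl/DTT/glycerol buffer, and was followed by washing, 0.1% formaldehyde crosslinking, proximity ligation, PCR amplification and Illumina NextSeq500 sequencing. Binding signal is the quotient of each hexamer's read frequency for a factor and its frequency for the tag-only sample.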

ELK1 = biological target: T2, ELK1 (Homo sapiens, UniProt P19419 1-428); details: protein: recombinant; tags: N-terminal GST; dsDNA, one strand shown
T2 sequence: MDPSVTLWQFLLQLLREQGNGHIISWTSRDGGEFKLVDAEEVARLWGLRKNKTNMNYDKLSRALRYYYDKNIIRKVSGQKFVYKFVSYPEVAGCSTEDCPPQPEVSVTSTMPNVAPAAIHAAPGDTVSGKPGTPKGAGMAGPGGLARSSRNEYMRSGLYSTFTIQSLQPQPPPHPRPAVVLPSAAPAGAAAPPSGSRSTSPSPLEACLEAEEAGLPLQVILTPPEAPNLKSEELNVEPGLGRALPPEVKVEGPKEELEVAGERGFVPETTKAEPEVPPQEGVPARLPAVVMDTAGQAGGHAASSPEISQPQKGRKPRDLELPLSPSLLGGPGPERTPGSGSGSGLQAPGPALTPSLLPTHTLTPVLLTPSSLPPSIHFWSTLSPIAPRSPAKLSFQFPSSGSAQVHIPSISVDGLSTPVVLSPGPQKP
Summary of the method: as §1

GABPA = biological target: T3, GABPA (Homo sapiens, UniProt Q06546 1-454); details: protein: recombinant; tags: N-terminal GST; dsDNA, one strand shown
T3 sequence: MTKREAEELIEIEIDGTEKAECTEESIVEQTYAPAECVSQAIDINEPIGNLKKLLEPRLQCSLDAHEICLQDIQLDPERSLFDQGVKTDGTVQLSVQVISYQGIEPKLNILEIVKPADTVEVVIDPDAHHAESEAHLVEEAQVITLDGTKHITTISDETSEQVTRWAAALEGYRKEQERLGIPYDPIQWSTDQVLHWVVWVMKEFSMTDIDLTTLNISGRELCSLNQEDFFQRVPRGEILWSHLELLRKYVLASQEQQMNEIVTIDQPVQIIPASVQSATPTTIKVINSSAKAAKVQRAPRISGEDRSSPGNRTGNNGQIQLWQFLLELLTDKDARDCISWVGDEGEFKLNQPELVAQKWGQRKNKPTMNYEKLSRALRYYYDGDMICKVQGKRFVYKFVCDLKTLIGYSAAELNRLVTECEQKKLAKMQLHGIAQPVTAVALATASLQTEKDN
Summary of the method: as §1

ERG = biological target: T4, ERG (Homo sapiens, UniProt P11308 1-479); details: protein: recombinant; tags: N-terminal GST; dsDNA, one strand shown
T4 sequence: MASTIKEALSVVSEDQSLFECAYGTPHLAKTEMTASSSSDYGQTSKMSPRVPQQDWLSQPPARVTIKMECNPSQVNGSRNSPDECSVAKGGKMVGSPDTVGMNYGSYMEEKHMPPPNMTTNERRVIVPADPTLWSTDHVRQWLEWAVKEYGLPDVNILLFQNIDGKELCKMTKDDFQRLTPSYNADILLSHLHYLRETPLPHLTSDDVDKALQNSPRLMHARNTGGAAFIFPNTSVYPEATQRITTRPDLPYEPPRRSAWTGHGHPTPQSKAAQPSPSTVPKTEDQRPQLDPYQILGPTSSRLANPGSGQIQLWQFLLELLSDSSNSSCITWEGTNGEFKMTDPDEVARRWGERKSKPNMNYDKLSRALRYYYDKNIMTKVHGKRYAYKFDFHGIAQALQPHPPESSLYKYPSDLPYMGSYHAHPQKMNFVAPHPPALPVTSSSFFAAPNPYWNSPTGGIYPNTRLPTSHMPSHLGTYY
Summary of the method: as §1

ELF1 = ELF1 (Homo sapiens, UniProt P32519 1-619); details: protein: recombinant; tags: N-terminal GST; dsDNA, one strand shown
ELF1, sequence (P32519 whole entry): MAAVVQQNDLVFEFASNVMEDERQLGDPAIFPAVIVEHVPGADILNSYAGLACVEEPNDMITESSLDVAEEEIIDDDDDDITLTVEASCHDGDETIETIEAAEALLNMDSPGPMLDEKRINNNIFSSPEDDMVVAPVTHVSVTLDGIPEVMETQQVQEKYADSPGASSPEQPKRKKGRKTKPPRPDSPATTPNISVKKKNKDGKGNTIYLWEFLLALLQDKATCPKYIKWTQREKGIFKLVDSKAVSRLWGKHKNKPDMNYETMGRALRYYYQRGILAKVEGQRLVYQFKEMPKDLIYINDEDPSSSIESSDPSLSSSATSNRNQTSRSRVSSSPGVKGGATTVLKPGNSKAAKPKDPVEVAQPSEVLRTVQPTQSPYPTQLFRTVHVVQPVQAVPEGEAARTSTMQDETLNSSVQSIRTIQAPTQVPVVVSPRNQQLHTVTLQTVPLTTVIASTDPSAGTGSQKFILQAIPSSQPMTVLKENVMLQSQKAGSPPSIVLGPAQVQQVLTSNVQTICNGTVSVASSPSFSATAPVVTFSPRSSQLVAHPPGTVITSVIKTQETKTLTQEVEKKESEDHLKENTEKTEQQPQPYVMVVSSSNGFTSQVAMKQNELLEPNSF
Summary of the method: as §1

EHF = biological target: T5, EHF (Homo sapiens, UniProt Q9NZC4 1-300); details: protein: recombinant; tags: N-terminal GST; dsDNA, one strand shown
T5 sequence: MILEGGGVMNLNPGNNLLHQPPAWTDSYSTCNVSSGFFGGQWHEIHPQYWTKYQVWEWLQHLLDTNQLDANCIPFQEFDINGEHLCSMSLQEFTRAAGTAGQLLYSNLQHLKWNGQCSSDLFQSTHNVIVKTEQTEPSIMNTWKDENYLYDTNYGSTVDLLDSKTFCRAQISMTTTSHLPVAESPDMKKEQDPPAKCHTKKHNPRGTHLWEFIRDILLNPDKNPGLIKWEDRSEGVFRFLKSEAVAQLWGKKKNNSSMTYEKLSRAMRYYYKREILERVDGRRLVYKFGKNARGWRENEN
Summary of the method: as §1

SPI1 = SPI1 (Homo sapiens, UniProt P17947 1-270); details: protein: recombinant; tags: N-terminal GST; dsDNA, one strand shown
Summary of the method: as §1

SPIB = SPIB (Homo sapiens, UniProt Q01892 1-262); details: protein: recombinant; tags: N-terminal GST; dsDNA, one strand shown
SPIB, sequence (Q01892 whole entry): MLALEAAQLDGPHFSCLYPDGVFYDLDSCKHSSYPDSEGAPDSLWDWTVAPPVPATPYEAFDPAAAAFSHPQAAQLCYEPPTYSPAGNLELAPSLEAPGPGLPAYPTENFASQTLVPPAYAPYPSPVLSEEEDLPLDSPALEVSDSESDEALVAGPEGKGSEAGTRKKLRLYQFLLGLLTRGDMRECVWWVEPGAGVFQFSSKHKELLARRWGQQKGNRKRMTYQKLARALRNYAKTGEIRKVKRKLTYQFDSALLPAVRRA
Summary of the method: as §1

ELK3 = biological target: T6, ELK3 (Homo sapiens, UniProt P41970 1-407); details: protein: recombinant; tags: N-terminal GST; dsDNA, one strand shown
T6 sequence: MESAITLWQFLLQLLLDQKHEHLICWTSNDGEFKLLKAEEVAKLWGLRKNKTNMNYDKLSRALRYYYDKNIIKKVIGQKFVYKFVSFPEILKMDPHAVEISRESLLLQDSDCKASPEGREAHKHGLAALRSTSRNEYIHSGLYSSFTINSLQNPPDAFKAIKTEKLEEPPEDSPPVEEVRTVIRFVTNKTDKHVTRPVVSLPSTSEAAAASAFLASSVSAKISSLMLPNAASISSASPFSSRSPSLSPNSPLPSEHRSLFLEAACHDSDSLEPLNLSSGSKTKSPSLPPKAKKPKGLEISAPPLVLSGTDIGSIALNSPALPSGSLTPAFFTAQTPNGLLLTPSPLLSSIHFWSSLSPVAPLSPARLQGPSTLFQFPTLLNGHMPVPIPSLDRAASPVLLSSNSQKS
Summary of the method: as §1

FEV = biological target: T7, FEV (Homo sapiens, UniProt Q99581 1-238); details: protein: recombinant; tags: N-terminal GST; dsDNA, one strand shown
T7 sequence: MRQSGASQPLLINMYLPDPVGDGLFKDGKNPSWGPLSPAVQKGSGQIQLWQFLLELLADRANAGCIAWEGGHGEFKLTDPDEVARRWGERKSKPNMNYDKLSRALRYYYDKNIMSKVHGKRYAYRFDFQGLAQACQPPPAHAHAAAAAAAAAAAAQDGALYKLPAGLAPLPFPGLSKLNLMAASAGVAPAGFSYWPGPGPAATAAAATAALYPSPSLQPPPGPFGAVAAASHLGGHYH
Summary of the method: as §1

ETV5 = ETV5 (Homo sapiens, UniProt P41161 1-510); details: protein: recombinant; tags: N-terminal GST; dsDNA, one strand shown
ETV5, sequence (P41161 whole entry): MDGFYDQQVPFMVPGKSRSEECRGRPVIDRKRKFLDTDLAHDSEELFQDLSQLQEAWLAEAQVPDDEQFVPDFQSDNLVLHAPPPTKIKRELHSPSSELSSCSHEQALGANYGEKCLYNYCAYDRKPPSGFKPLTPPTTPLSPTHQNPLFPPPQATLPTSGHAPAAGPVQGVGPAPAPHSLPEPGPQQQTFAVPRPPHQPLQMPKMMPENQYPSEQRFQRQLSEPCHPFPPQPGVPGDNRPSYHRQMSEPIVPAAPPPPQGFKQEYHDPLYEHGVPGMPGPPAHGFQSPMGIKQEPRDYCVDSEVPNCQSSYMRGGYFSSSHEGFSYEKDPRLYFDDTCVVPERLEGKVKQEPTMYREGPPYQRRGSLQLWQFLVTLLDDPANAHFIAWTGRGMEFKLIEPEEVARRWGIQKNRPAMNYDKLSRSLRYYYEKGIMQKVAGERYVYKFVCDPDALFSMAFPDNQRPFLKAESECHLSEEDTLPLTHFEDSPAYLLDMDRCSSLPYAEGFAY
Summary of the method: as §1

HSF1 = HSF1 (Homo sapiens, UniProt Q00613 1-529); details: protein: recombinant; tags: N-terminal GST; chain copies: 3; dsDNA, one strand shown
HSF1, sequence (Q00613 whole entry): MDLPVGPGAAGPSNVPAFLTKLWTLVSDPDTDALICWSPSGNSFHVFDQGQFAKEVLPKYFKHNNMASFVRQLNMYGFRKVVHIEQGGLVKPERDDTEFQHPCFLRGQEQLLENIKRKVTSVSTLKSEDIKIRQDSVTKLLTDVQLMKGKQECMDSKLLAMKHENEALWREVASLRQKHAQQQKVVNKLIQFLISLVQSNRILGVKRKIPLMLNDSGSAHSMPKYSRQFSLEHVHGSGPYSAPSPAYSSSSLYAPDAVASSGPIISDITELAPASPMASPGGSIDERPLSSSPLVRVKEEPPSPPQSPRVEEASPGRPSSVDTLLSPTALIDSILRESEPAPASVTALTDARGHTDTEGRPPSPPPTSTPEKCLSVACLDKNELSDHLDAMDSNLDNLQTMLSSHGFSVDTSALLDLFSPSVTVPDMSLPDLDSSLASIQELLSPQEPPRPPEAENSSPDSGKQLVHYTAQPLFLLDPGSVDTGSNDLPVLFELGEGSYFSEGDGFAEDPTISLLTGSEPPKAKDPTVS
Summary of the method: as §1

SPIC = biological target: T8, SPIC (Homo sapiens, UniProt Q8N5J4 1-248); details: protein: recombinant; tags: N-terminal GST; dsDNA, one strand shown
T8 sequence: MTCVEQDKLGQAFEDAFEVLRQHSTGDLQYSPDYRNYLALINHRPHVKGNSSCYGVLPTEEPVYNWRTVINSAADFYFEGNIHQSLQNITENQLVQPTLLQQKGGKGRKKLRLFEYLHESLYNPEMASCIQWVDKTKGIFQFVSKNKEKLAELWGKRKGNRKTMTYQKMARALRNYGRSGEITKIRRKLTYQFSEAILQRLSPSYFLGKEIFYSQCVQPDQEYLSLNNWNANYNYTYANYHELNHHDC
Summary of the method: as §1

ELF4 = ELF4 (Homo sapiens, UniProt Q99607 1-663); details: protein: recombinant; tags: N-terminal GST; dsDNA, one strand shown
ELF4, sequence (Q99607 whole entry): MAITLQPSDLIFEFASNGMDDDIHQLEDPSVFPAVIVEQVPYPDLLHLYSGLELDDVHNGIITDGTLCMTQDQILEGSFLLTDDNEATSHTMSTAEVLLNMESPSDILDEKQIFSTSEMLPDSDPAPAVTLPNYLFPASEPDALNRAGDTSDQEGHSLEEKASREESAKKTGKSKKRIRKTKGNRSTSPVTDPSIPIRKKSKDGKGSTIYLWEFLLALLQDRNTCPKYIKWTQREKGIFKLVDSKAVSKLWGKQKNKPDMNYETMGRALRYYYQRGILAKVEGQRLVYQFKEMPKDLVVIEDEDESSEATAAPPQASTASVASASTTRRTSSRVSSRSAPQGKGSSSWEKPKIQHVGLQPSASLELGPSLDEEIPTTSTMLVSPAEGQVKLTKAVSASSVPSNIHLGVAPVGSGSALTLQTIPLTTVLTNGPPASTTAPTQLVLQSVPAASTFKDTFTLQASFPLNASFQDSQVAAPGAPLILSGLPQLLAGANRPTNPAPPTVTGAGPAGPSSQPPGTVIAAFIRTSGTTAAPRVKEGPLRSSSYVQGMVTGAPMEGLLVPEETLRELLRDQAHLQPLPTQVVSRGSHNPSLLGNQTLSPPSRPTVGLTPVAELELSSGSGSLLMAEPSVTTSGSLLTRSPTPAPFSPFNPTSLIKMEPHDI
Summary of the method: as §1

ELK4 = biological target: T9, ELK4 (Homo sapiens, UniProt P28324-2 1-405); details: protein: recombinant; tags: N-terminal GST; dsDNA, one strand shown
T9 sequence: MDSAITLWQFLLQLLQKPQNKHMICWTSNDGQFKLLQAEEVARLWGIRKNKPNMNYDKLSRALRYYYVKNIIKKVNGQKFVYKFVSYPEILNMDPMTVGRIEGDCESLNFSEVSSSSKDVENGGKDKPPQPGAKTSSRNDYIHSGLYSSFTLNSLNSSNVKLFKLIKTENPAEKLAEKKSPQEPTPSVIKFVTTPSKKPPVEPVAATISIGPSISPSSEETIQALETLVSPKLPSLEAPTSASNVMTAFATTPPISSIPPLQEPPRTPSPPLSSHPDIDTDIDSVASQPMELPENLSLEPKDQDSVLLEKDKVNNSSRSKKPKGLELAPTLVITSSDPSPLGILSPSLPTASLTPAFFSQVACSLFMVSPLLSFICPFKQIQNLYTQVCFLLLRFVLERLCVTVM
Summary of the method: as §1

ETV2 = biological target: T10, ETV2 (Homo sapiens, UniProt O00321 1-342); details: protein: recombinant; tags: N-terminal GST; dsDNA, one strand shown
T10 sequence: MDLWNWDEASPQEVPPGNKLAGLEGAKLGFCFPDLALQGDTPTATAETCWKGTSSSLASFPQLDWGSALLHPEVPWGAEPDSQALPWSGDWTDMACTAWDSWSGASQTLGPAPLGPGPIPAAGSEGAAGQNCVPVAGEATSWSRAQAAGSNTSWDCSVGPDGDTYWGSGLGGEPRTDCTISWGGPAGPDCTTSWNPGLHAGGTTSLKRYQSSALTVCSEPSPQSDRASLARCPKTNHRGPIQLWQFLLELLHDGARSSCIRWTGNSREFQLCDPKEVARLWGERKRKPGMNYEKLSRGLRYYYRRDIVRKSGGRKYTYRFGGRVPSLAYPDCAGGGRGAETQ
Summary of the method: as §1

ELF3 = biological target: T11, ELF3 (Homo sapiens, UniProt P78545 1-371); details: protein: recombinant; tags: N-terminal GST; dsDNA, one strand shown
T11 sequence: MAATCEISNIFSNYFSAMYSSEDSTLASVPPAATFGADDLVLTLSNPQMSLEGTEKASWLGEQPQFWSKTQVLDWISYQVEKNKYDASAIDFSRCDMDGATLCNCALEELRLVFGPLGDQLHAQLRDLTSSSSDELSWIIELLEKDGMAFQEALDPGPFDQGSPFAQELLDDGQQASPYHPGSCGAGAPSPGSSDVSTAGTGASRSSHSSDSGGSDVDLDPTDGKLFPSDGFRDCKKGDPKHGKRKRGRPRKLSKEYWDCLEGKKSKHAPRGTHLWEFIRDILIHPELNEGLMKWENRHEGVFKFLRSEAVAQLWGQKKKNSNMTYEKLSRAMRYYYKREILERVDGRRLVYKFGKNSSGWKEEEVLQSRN
Summary of the method: as §1

CRX = CRX (Homo sapiens, UniProt O43186 1-299); details: protein: recombinant; tags: N-terminal GST; dsDNA, one strand shown
CRX, sequence (O43186 whole entry): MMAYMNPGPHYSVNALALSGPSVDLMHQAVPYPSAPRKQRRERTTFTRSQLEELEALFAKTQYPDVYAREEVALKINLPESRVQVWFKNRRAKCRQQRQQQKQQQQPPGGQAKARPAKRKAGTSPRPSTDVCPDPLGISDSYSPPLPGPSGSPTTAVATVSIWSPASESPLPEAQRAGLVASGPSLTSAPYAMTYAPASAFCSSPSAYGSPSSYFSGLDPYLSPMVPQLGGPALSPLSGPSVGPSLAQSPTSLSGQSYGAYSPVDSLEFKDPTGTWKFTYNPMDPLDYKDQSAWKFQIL
Summary of the method: as §1

ETV1 = ETV1 (Homo sapiens, UniProt P50549 1-477); details: protein: recombinant; tags: N-terminal GST; dsDNA, one strand shown
ETV1, sequence (P50549 whole entry): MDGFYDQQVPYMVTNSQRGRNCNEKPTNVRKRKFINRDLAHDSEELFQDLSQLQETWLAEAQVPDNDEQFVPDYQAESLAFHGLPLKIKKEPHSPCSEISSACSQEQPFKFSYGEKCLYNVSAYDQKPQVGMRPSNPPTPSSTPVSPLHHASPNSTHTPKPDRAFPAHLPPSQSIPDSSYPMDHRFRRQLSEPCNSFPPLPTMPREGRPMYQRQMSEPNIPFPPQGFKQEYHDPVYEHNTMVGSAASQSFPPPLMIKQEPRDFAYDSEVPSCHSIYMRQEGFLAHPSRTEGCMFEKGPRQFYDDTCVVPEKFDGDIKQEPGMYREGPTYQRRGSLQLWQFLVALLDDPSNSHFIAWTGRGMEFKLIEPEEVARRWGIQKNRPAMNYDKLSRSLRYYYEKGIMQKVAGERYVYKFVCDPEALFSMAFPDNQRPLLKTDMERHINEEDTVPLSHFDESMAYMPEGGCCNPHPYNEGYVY
Summary of the method: as §1

CACTAT
binding signal (FLI1): 1.23 fold enrichment (6-mer frequency, TF over GST control) | binding signal (ELK1): 1.18 fold enrichment (6-mer frequency, TF over GST control) | binding signal (GABPA): 1.31 fold enrichment (6-mer frequency, TF over GST control) | binding signal (ERG): 1.18 fold enrichment (6-mer frequency, TF over GST control) | binding signal (ELF1): 1.26 fold enrichment (6-mer frequency, TF over GST control) | binding signal (EHF): 1.16 fold enrichment (6-mer frequency, TF over GST control) | binding signal (SPI1): 1.25 fold enrichment (6-mer frequency, TF over GST control) | binding signal (SPIB): 1.17 fold enrichment (6-mer frequency, TF over GST control) | binding signal (ELK3): 1.24 fold enrichment (6-mer frequency, TF over GST control) | binding signal (FEV): 1.21 fold enrichment (6-mer frequency, TF over GST control) | binding signal (ETV5): 1.2 fold enrichment (6-mer frequency, TF over GST control) | binding signal (HSF1): 1.05 fold enrichment (6-mer frequency, TF over GST control) | binding signal (SPIC): 1.2 fold enrichment (6-mer frequency, TF over GST control) | binding signal (ELF4): 1.26 fold enrichment (6-mer frequency, TF over GST control) | binding signal (ELK4): 1.25 fold enrichment (6-mer frequency, TF over GST control) | binding signal (ETV2): 1.09 fold enrichment (6-mer frequency, TF over GST control) | binding signal (ELF3): 1.32 fold enrichment (6-mer frequency, TF over GST control) | binding signal (CRX): 1.05 fold enrichment (6-mer frequency, TF over GST control) | binding signal (ETV1): 1.14 fold enrichment (6-mer frequency, TF over GST control)
